Records with an inconclusive call do not appear. Entries that show only a call come without a potency. Activity calls are given as the source filed them. Calls follow the shape of the full dose curve.
Potency is read from the fitted curve at half-maximal effect.

A short description of this test: p53 small molecule agonists, cell-based qHTS assay with human liver microsomes (AID 1963577). The note with it: HCT-116 p53RE-bla with human liver microsomes, ratio, 16 h; series mostly up to 66 µM. Summed up: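 p53RE-bla reporter cells were pre-incubated 5 h at 37 C, then treated with compounds plus human liver microsomes (0.5 mg/mL final) and NADPH (0.5 mg/mL final) for 16 h at 37 C. Beta-lactamase activity was read by LiveBLAzer fluorescence after 2 h at room temperature.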
A general note: In qHTS, concentration-response curves come from the screen itself.
For the molecule `Cc1cc(CCC(=O)OCCOCCOCCOC(=O)CCc2cc(C)c(O)c(C(C)(C)C)c2)cc(C(C)(C)C)c1O`, the Potency entry is “inactive”.
The value for `COCCCOc1ccnc(CS(=O)c2nc3ccccc3[nH]2)c1C` (stereo not given) was “inactive”.
As for `CC(C)(c1ccc(O)cc1)c1ccc(O)cc1`, the entry is “inactive”; as for `C[Si](C)O[Si](C)(C)O[Si](C)(C)O[Si](C)C`, “inactive”; as for `C[C@H]1C[C@H](O)c2ccsc2S1(=O)=O`, “inactive”.
For the molecule `CC1=CCC(C(C)(C)O)CC1` (stereo not given), the Potency entry was “inactive”.
In the case of `CCC(C)=O`, the Potency result is “inactive”.
As to `N=c1nc(N2CCCCC2)cc(N)n1O`, the Potency entry is “inactive”.
As for `CC(C)CCCC(C)N` (stereo not given), the Potency entry is “inactive”.
Regarding `COc1ccc2c(c1)CCCC2=O`, the Potency result was “inactive”.
The value for `CC1=CCC(O)(C(C)C)CC1` (stereo not given) was “inactive”; that for `CCCCCCCC(=O)[O-].CCCCCCCC(=O)[O-].[Zn+2]` was “inactive”.
As for `Nc1nc(N)c2nc(-c3ccccc3)c(N)nc2n1`, the figure is 18.2 µM (active); as for `COC(=O)c1ccccc1C(=O)c1ccc(OCCN2CCCCC2)cc1`, “inactive”.
With `c1coc(CNc2ncnc3nc[nH]c23)c1`, the Potency result was “inactive”.
For `CC1=C(O)C(=O)C(C)O1` (stereo not given), the Potency result was “inactive”.
`Cc1[nH]cnc1-c1ccc(Cl)cc1`: the Potency entry was “inactive”.
In the case of `C1CCCC1`, the Potency entry is “inactive”.
For `CCCC(=O)CC`, the Potency entry is “inactive”.
As for `Oc1ccc(Cl)cc1Sc1cc(Cl)ccc1O`, the entry is “inactive”; as for `CCOCOCC`, “inactive”; as for `CCCC1O[C@@H]2C[C@H]3[C@@H]4CCC5=CC(=O)C=C[C@]5(C)[C@H]4[C@@H](O)C[C@]3(C)[C@]2(C(=O)CO)O1` (stereo not given in full), “inactive”.
For `C1C[C@@H]2[C@H]3CC[C@H](C3)[C@@H]2C1`, the Potency result was “inactive”.
With `CC(C)C(=O)c1ccccc1`, the Potency result is “inactive”.
With `Cc1c(C)c2c(c(C)c1O)CCC(C)(COc1ccc(CC3SC(=O)NC3=O)cc1)O2` (stereo not given), the Potency entry was “inactive”.

Source of the values: PubChem BioAssay (Tox21).
